According to PubChem BioAssay:

experiment: DUSP6 inhibitors restoring Erk phosphorylation by chemical complementation, primary imaging in DUSP6-transfected HeLa (AID 609); conditions: HeLa MKP-3 transfected, phospho-Erk imaging KS statistic; measured here: nuclear c-Myc green intensity z-score; at 10 µM; cells stimulated with TPA for 15 min

Going from `CN1CCN(C2=Nc3cc(Cl)ccc3Nc3ccccc32)CC1` to `CN(C)CCCN1c2ccccc2CCc2ccccc21`, the z-score falls from 0.0948 to -0.347.

Going from `CCN(CC)CCNC(=O)c1ccc(N)cc1` to `COc1ccc(OCC(=O)OCCN(C)C)cc1`, the z-score falls from -0.602 to -1.2.

Going from `CCOC(=O)C(OC(=O)c1sc(=S)n(C)c1C)C(C)=O` (centres undefined) to `CCOC(=O)C(Oc1ccc(=O)[nH]n1)C(C)=O` (centres undefined), the z-score rises from -0.227 to 0.196.

Compared with `COc1ccc(Cn2ccnc2)cc1Br`, `COc1cc(C(=O)Nc2ccccn2)cc(OC)c1OC` is lower in z-score: 1.89 for the first, -1.03 for the second.

First: CC1(C)CC(=O)C=C(N=CC2=C(O)CC(C)(C)CC2=O)C1
Second: CC1(C)CC(=O)C(C=N)=C(O)C1
The z-score of the first is higher: 1.02 for the first, -0.908 for the second.

First: CC1(C)S[C@@H]2[C@H](NC(=O)[C@H](N)c3ccccc3)C(=O)N2[C@H]1C(=O)O
Second: COC(=O)C1C(=O)NCC1c1ccccc1 (centres undefined)
The z-score of the first is higher: -1.51 for the first, -1.76 for the second.

Going from `Fc1ccc(C(c2ccc(F)cc2)N2CCN(C/C=C/c3ccccc3)CC2)cc1` to `O=C(CCCN1CCC(O)(c2ccc(Cl)cc2)CC1)c1ccc(F)cc1`, the z-score falls from 1.96 to -0.669.

First: O=P(Cc1nnco1)(c1ccccc1)c1ccccc1
Second: CC(=O)Oc1oc(-c2ccccc2)nc1/C=N/c1ccccn1
The z-score of the first is lower: -1.79 for the first, 1.34 for the second.

Going from `C=CCNc1nc(C2(C)CC3(CC(C)(C)OC3=O)C(=O)O2)cs1` (centres undefined) to `CC1(C)CC(=O)C=C(NCCO)C1`, the z-score falls from -0.125 to -0.173.

Compared with `CCCCCOc1ccc(Cl)cc1CN1CCOCC1`, `O=C(CCN1CCc2ccccc21)c1ccc2c(c1)OCCO2` is lower in z-score: 0.0743 for the first, -0.0206 for the second.

Compared with `NC(N)=Nc1nc(CSCC/C(N)=N/S(N)(=O)=O)cs1`, `Nc1nc2c(ncn2COCCO)c(=O)[nH]1` is lower in z-score: 1.78 for the first, 0.247 for the second.

Compared with `COc1ccc(-c2coc3cc(O)cc(O)c3c2=O)cc1`, `COc1ccc([C@@H]2Sc3ccccc3N(CCN(C)C)C(=O)[C@@H]2OC(C)=O)cc1` is lower in z-score: 0.921 for the first, -1.47 for the second.

Going from `O=C(NCCO)C1(c2ccccc2)CCCC1` to `Cc1cc(N/C=C/C(=O)c2cccc3ccccc23)no1`, the z-score falls from 2.28 to 0.59.

Compared with `COc1cc2nc(N3CCN(C(=O)C4CCCO4)CC3)nc(N)c2cc1OC` (centres undefined), `CC[C@H]1CN2CCc3cc(OC)c(OC)cc3[C@@H]2C[C@@H]1C[C@H]1NCCc2cc(OC)c(OC)cc21` is lower in z-score: -0.263 for the first, -0.649 for the second.

Compared with `Cc1nnc(NS(=O)(=O)c2ccc(N)cc2)s1`, `CC1=NS(=O)(=O)c2cc(Cl)ccc2N1` is higher in z-score: 0.446 for the first, 0.773 for the second.

Going from `Cc1nc2sc(C)c(C)c2c(=O)o1` to `CCn1cc(/C=N/O)c(C)n1`, the z-score rises from -1.75 to -0.528.

Compared with `CC(=O)O[C@@]12CO[C@@H]1C[C@H](O)[C@@]1(C)C(=O)[C@H](O)C3=C(C)[C@@H](OC(=O)[C@H](O)[C@@H](NC(=O)OC(C)(C)C)c4ccccc4)C[C@](O)([C@@H](OC(=O)c4ccccc4)[C@H]21)C3(C)C`, `CC[C@]1(O)C[C@@H]2CN(CCc3c([nH]c4ccccc34)[C@@](C(=O)OC)(c3cc4c(cc3OC)N(C)[C@H]3[C@@](O)(C(=O)OC)[C@H](OC(C)=O)[C@]5(CC)C=CCN6CC[C@]43[C@@H]65)C2)C1` is lower in z-score: 0.683 for the first, -0.704 for the second.

First: O=C(NCC1CCCCN1)c1cc(OCC(F)(F)F)ccc1OCC(F)(F)F (centres undefined)
Second: O=C(O)c1ccc(COCC(F)(F)C(F)F)o1
The z-score of the first is higher: 0.032 for the first, -1.01 for the second.

Going from `O=C(c1ccc(N2C(=O)C3CC=C(Cl)CC3C2=O)cc1)N1CCCCC1` (centres undefined) to `COc1ccc[nH]c1=O`, the z-score rises from -0.00489 to 0.536.

For `CC(C)(C#N)C(C)(C)c1nn[nH]n1`, the z-score was -0.296.
